Test results as given in PubChem BioAssay AID504371 (National Center for Advancing Translational Sciences (NCATS), 2011).
Inconclusive results are not listed. A call without a number means that no potency is given here. Active and inactive are the calls of the source. Calls come from the whole dose curve; as a rule, active = well fitted curve in the direction sought with a large enough effect; inconclusive = small, poorly fitted or top-dose-only effect, or another doubt; inactive = no such curve, though single readings can be large or run the other way.

Experiment: qHTS Assay for Compounds Blocking the Interaction Between CBF-beta and RUNX1 for the Treatment of Acute Myeloid Leukemia: ME-1 cellular proliferation, SAR for Probe
Description: NIH Chemical Genomics Center [NCGC] NIH Molecular Libraries Probe Production centers Network [MLPCN] MLPCN Grant: X01MH083259-01 Assay Submitter (PI): Paul Liu NCGC Assay Overview: Core Binding Factor (CBF) abnormalities are associated with 20-25% of all acute myeloid leukemias (AML), of which 5-10% are further sub classified as acute myelomonocytic leukemia with eosinophilia, also known as M4Eo in the FAB classification scheme. This subtype of leukemia is usually associated with chromosome 16 inversion (p13:q22). Chromosome 16 inversion results in formation of the fusion oncogene CBFB-MYH11, which encodes the fusion protein CBF-beta-SMMHC. […] It has been hypothesized that the interference of CBF-beta and RUNX1 binding could have therapeutic implications for patients with CBF mediated leukemias. We developed a CBF-beta and RUNX1 binding assay in AlphaScreenTM format and optimized it for high throughput screening to search for inhibitors. […]
NCGC Assay protocol: 2uL/well media was dispensed per well into 1536-well white solid-bottom plates using Multidrop Combi dispenser. […] The plates were incubated at 37 °C with 5% CO2 and 95% humidity for 48 hours, and then ATP content was measured following the addition of 4uL/well of ATPlite reagent and a 20 min incubation on a ViewLux plate reader.

CCc1sc(N)nc1-c1ccc(OC)cc1
Potency: inactive

Nc1ccc(Cl)cc1C(=O)c1ccc[nH]1
Potency: 109 µM (active)
